Most compounds without a hit are left out; they make up all but 19% or so of the library.
DT40 TDP1 CPT – qHTS for Inhibitors of human tyrosyl-DNA phosphodiesterase 1 (TDP1): qHTS in cells in presence of CPT; chicken DT40 Tdp1-/-;hTDP1 cells + 20 nM CPT, ATP luminescence, 48 h; Potency, µM (highest dose often 46.2 µM), for the others: at the highest dose activity change, negative = growth inhibition, most hits filed as inhibitors; hit rate 12% among 420,000; AID 686979, 2013; further: nearly all actives have a fitted effect of over 55% in size
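Chicken DT40 Tdp1-/- cells complemented with human TDP1, 400 cells/well, exposed to compounds plus 20 nM camptothecin for at least 48 h at 37 C; viability read as ATP content by CellTiter-Glo luminescence.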
DT40 TDP1 no CPT – qHTS for Inhibitors of human tyrosyl-DNA phosphodiesterase 1 (TDP1): qHTS in cells in absence of CPT; hit rate 15% among 420,000; DT40 Tdp1-/- hTDP1 cells, no CPT, ATP luminescence, 48 h; AID 686978, 2013; Potency, µM (series often up to 46.2 µM), for inactives: at the top dose activity change, negative = growth inhibition, usual class: inhibitors; further: nearly all actives have a fitted effect of over 55% in size
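Luminescent ATP content (CellTiter-Glo) served as the growth readout. Knockout chicken DT40 cells expressing human TDP1 were exposed to compounds without camptothecin for a minimum 48 hr at 37 °C.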
TDP1 inh – qHTS Assay for Inhibitors of Tyrosyl-DNA Phosphodiesterase (TDP1) | Tyrosyl-DNA phosphodiesterase 1 (Homo sapiens), Q9NUW8 | recombinant TDP1, AlphaScreen DNA substrate cleavage | Potency, µM (top dose mostly 130 µM), for inactives: top-dose activity change, negative = inhibition, actives largely listed as inhibitors | hit rate 0.28% among 350,000 | AID 485290, 2010; further: nearly all actives have a fitted effect of over 40% in size
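Signal: AlphaScreen proximity between streptavidin donor and anti-FITC acceptor beads on intact substrate. Reaction: Tdp1 1 nM, substrate 15 nM final, 5 min RT after 15 min compound preincubation.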
Gal4-VP16 FLuc – VP16 counterscreen qHTS for inhibitors of ROR gamma transcriptional activity. Potency, µM (top dose mostly 53.6 µM), for the others: top-dose activity, negative = inhibition, usual class: inhibitors. Drosophila S2 Gal4-VP16 UAS-luciferase, luminescence, 20 h. hit rate 3.5% among 310,000;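 further: Gal4-VP16 expression switched on by copper sulfate through the metallothionein promoter; nearly all actives have a fitted effect of over 50% in size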
RORg inh – qHTS for inhibitors of ROR gamma transcriptional activity. Nuclear receptor ROR-gamma (Mus musculus), P51450. Drosophila S2 Gal4-RORgamma UAS-luciferase reporter, 20 h. Potency, µM (titrated, usually from 53.6 µM), without a hit: at the top dose activity change, negative = inhibition, hits mostly inhibitors. hit rate 5.4% among 310,000. AID 2551, 2010; further: nearly all actives have a fitted effect of over 60% in size
Target sequence (P51450 whole entry, looked up, the tested form may be a part): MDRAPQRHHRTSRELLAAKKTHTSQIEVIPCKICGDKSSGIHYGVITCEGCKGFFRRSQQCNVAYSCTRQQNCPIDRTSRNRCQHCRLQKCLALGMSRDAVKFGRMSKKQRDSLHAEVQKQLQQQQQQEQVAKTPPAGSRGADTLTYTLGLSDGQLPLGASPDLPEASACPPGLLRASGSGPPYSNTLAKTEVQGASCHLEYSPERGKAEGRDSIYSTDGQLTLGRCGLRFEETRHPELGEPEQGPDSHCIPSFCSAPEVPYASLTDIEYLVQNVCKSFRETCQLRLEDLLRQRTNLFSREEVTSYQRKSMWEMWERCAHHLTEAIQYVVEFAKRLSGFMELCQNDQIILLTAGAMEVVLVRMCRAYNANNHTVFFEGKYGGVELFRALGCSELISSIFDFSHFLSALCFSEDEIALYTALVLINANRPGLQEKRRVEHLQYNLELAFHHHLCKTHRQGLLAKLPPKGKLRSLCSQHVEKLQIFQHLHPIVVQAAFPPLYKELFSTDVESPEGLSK
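Stably transfected Drosophila Schneider cells are the test system, with ROR gamma fused to Gal4 and luciferase under UAS control; luminescence is read after 20 hr of 700 uM copper sulfate induction at ambient temperature.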
Starred values were filed as active, the others as inactive; ? = inconclusive; / = no result shown; [ ] = remark or other dose. The call rests on the fitted dose curve; in most records, active means well fitted curve in the direction sought with a large enough effect; inconclusive means small, poorly fitted or top-dose-only effect, or another doubt; inactive means no such curve, though single readings can be large; an effect the other way counts as inactive or inconclusive. On the % scale 0 is the no-effect control and ±100 the full control effect; potency means the concentration at half of the fitted maximal effect.

SMILES	DT40 TDP1 CPT	DT40 TDP1 no CPT	TDP1 inh	Gal4-VP16 FLuc	RORg inh
OC(COc1ccc2ccccc2c1)CN1CCN(c2ccc(F)cc2)CC1 (stereo not drawn)	?	?	8%	-2%	-25%
Cc1ccc(-n2c(=O)c3c(c4cc(C)ccc4n3C)n(Cc3ccc(F)cc3)c2=O)cc1	-8%	-19%	6%	/	/
O=C(N/N=C/c1cc(Br)cs1)c1c[nH]c2ccccc12	?	?	0%	?	4%
CN1CCN(c2ccc(S(=O)(=O)N3CCCCC3)cc2NC(=O)Cc2ccc(Cl)cc2)CC1	?	23µM*	1%	3%	-40%
C=CCn1c(-c2csc(-c3ccccc3)n2)n[nH]c1=S	-23%	?	0%	0.71µM*	4µM*
Cc1nn(C)cc1CNC(=O)c1ccc(F)cc1	-6%	-21%	-2%	-7%	-9%[10 µM]
Cc1cc(C)cc(NC(=O)NN2C(C)CCCC2C)c1 (stereo not drawn)	6%	-9%	0%	-3%	-3%
CCOc1ccc(-n2ccnc2SCC(=O)Nc2nnc(CC)s2)cc1	?	?	6%	4%	10µM*
O=C(CN1C(=O)NC2(CCCCC2)C1=O)N1CCN(c2ncccn2)CC1	-4%	10%	1%	/	/
O=C(NC1CC1)c1cccc(NC(=O)C2CCN(S(=O)(=O)c3ccccc3C(F)(F)F)CC2)c1	?	26µM*	/	/	/
COc1cc(O)c(C(CCN2CCCC2)c2ccc3c(c2)OCO3)c(OC)c1 (stereo not drawn)	23µM*	23µM*	17%	-6%	-14%
COc1cc(NC(=S)NCCC(c2ccccc2)c2ccccc2)c(OC)cc1Cl	9.2µM*	18µM*	3%	3.2µM*	5µM*
CCNc1nc(NCC)n2c(SCC(=O)Nc3ccccc3F)nnc2n1	-15%	-7%	/	/	/
CC(CN1C(C)CCCC1C)OC(=O)c1ccccc1F (stereo not drawn)	5%	5%	/	2%	-1%
COc1cc(OC)c2c(-c3ccccc3)cc(=O)oc2c1C(CCN1CCCC1)c1ccc2c(c1)OCO2 (stereo not drawn)	?	?	14%	?	?
N#C/C(=C/c1cn[nH]c1-c1cccc(Br)c1)C(=O)O	-5%	-22%	1%	-7%	2%
CCn1c2ccccc2c2cc(NC(=O)CSc3nnc(-c4ccccc4)o3)ccc21	9.2µM*	21µM*	9%	-21%	-1%
O=C(Nc1ccc(N2CCCC2)cc1)c1cc([N+](=O)[O-])ccc1N1CCOCC1	?	23µM*	10%[56.1 µM]	-11%	?
C#CC[N+](C)(C)CCCCCCCC	?	?	3%	-1%	6%[10 µM]
CC(=O)N1CCCc2cc(S(=O)(=O)N3CCCC(C(=O)Nc4cccc(Cl)c4C)C3)ccc21 (stereo not drawn)	16µM*	?	0%	/	/
O=C(NCc1ccccc1)C1CCCN1S(=O)(=O)c1ccc(Cl)cc1 (stereo not drawn)	?	-27%	/	-3%	-1%
O=C(NC(=S)N1CCOCC1)c1ccc([N+](=O)[O-])cc1	1%	-13%	3%	2.2µM*	1.4µM*
CC(C)C(NC(=O)c1cccs1)C(=O)NC1CCCCC1 (stereo not drawn)	-9%	6%	0%	-7%	15%
CC(C)(C)c1ccc(/C=C(\c2nc3ccccc3[nH]2)S(=O)(=O)c2ccccc2)cc1	23µM*	?	/	/	/
COC(=O)[C@]1(Cc2ccccc2)N[C@H](CN(C)C(=O)Nc2ccc(OC)cc2)[C@@H]2C(=O)N(Cc3ccccc3)C(=O)[C@@H]21	18µM*	8.2µM*	3%	/	/
CCOC(=O)Nc1nc(C)c(C(=O)c2ccc(Cl)cc2)s1	?	?	-2%	-10%	-25%
COc1ccc(OC)c(NC(=O)c2cccn2-c2nnc(N3CCCCC3)s2)c1	21µM*	?	3%	/	/

Bioassay records (PubChem BioAssay)
